Drawing on PubChem BioAssay (EPA / NIEHS), this text covers outcome and AC50 for three compounds.

Test [1] in a line: ATG_DR4_LXR_CIS: Attagene CIS-FACTORIAL HepG2 Assay for human Liver X Receptor (LXR), DR4 submotif (AID 2282929). The conditions noted are these: HepG2 Attagene DR4 cis-reporter, mRNA transcription; AC50: actives raise or lower the signal unless noted; outcome: actives raise or lower the signal unless noted. In short, it runs like this:
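HepG2 cells transiently transfected with cis-promoter-driven multiplexed reporter units (DR4 element) were dosed for 24 h. Reporter mRNA was quantified by RT-PCR, fluorescent primer extension, HpaI digestion and capillary electrophoresis; bidirectional fitting versus DMSO baseline.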

The target in test [2] is Aryl hydrocarbon receptor (Homo sapiens) (UniProt P35869). Put plainly: ATG_Ahr_CIS: Attagene CIS-FACTORIAL HepG2 Assay for human Aryl Hydrocarbon Receptor (Ahr) (AID 2282930). The conditions noted are these: HepG2 AhR cis-factorial reporter transcription; actives raise or lower the signal. In short, it runs like this:
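HepG2 cells transiently transfected with cis-element-driven multiplexed reporter transcription units; endogenous transcription factor activity measured as reporter mRNA 24 h after dosing. RT-PCR, 6-FAM labelling, HpaI digestion, capillary electrophoresis; bidirectional fitting versus DMSO baseline.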

Test [3] in a line: ATG_AP_1_CIS: Attagene CIS-FACTORIAL HepG2 Assay for human Activator Protein 1 (AP-1) (AID 2282931). The conditions noted are these: HepG2 Attagene cis-factorial AP-1 reporter mRNA; actives raise or lower the signal. In short, it runs like this: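 HepG2 cells transiently transfected with cis-element-driven multiplex reporter units; 24 h compound exposure. Reporter mRNA quantified by RT-PCR, FAM-labelled fragments resolved by capillary electrophoresis; bidirectional fit versus DMSO baseline.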

Test [4] can be described thus: ATG_AP_2_CIS: Attagene CIS-FACTORIAL HepG2 Assay for human Activator Protein 2 (AP-2) (AID 2282932). The conditions noted are these: HepG2 AP-2 cis-reporter, Attagene transcription factor profiling; AC50: actives raise or lower the signal unless noted; outcome: actives raise or lower the signal unless noted. In short, it runs like this: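 Cells (HepG2) transfected with promoter-driven reporter constructs, treated 24 h. Total RNA reverse-transcribed, reporter cDNA PCR-amplified, FAM-labelled by primer extension, digested, resolved by capillary electrophoresis. Activity fitted both directions versus DMSO.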

A short description of test [5]: ATG_BRE_CIS: Attagene CIS-FACTORIAL HepG2 Assay for human Bone Morphogenetic Protein (BMP) Response Element (BRE) (AID 2282933). The conditions noted are these: HepG2 BMP response element reporter, Attagene transcription factor profiling; actives raise or lower the signal. In short, it runs like this:
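Fluorescence-labelled reporter cDNA fragments, separated by capillary electrophoresis, gave the signal for this component of a 52-readout multiplex. HepG2 cells were transfected, exposed to chemicals for 24 h, and compared with DMSO using bidirectional fitting.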

In test [6] the target is Retinoic acid receptor alpha (Homo sapiens) (UniProt P10276). Put plainly: ATG_DR5_RAR_CIS: Attagene CIS-FACTORIAL HepG2 Assay for human Retinoic Acid Receptor Alpha (RARE), DR5 submotif (AID 2282934). The conditions noted are these: HepG2 Attagene cis-factorial RARE DR5 reporter, mRNA; actives raise or lower the signal. In short, it runs like this:
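HepG2 cells transiently transfected with multiplexed reporter units under cis (DR5 RARE) promoters, so endogenous transcription factor activity is measured. After 24 h compound exposure, reporter mRNA is quantified by RT-PCR with fluorescent labelling and capillary electrophoresis; bidirectional fitting versus DMSO.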

For test [7], the target named is Transcription factor E2F1 (Homo sapiens) (UniProt Q01094). Put plainly: ATG_E2F_CIS: Attagene CIS-FACTORIAL HepG2 Assay for human E2F Transcription Factor 1 (AID 2282935). The conditions noted are these: HepG2 Attagene cis-reporter, E2F reporter RNA transcripts; actives raise or lower the signal. In short, it runs like this: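 First, HepG2 cells were transfected with reporter transcription units. Next, they were dosed for 24 h. Then RNA was isolated, converted to cDNA, PCR-amplified, FAM-labeled, HpaI-digested and analyzed by capillary electrophoresis.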
Sequence of Transcription factor E2F1 (Homo sapiens) (Q01094 whole entry, looked up): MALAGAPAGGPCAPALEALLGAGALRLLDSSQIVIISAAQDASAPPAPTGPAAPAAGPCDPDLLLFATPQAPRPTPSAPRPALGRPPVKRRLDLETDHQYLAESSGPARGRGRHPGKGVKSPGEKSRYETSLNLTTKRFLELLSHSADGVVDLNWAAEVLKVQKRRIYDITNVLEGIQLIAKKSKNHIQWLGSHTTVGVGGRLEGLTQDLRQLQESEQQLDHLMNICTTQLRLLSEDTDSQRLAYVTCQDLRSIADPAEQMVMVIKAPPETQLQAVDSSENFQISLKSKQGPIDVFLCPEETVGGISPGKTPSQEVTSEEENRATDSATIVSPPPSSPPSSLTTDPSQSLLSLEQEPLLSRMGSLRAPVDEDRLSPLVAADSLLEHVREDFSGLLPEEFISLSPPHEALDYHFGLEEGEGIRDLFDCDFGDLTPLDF

Test [8] in a line: ATG_E_Box_CIS: Attagene CIS-FACTORIAL HepG2 Assay for human Enhancer Box (E-box) (AID 2282936). The conditions noted are these: HepG2 E-box cis-reporter transcription, actives raise or lower the signal. In short, it runs like this: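 Endogenous transcription factor activity was sensed in human HepG2 liver cells through transfected cis-promoter reporter units. After 24 h of dosing, total RNA was reverse-transcribed and reporter cDNA resolved by capillary electrophoresis.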

The nature of test [9]: ATG_M_61_CIS: Attagene CIS-FACTORIAL HepG2 Assay for M61 Transcription Factor (Internal Marker) (AID 2282937). The conditions noted are these: HepG2 Attagene CIS-FACTORIAL M61 internal marker reporter; actives raise or lower the signal. In short, it runs like this:
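HepG2 cells transiently transfected with cis-element-driven multiple reporter transcription units, dosed for 24 h. Reporter mRNA measured by RT-PCR, 6-FAM primer-extension labelling, HpaI digestion and capillary electrophoresis; bidirectional fit versus DMSO baseline.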

Test [10] is described as follows: ATG_EGR_CIS: Attagene CIS-FACTORIAL HepG2 Assay for human Early Growth Response 1 (EGR1) (AID 2282938). The conditions noted are these: HepG2 Attagene CIS-FACTORIAL EGR reporter mRNA; actives raise or lower the signal. Put shortly: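 HepG2 cells transiently transfected with cis-promoter-driven multiplexed reporter transcription units; reporter mRNA measured 24 h after compound dosing by RT-PCR, 6-FAM primer extension, HpaI digestion and capillary electrophoresis. Bidirectional fit versus DMSO baseline.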

Test [11] can be described thus: ATG_M_19_CIS: Attagene CIS-FACTORIAL HepG2 Assay for M19 Transcription Factor (Internal Marker) (AID 2282939). The conditions noted are these: HepG2 Attagene CIS-FACTORIAL M19 internal marker reporter; actives raise or lower the signal. In short, it runs like this: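 HepG2, MRTU transient transfection, 24 h dosing. Total RNA → RT-PCR → 6-FAM primer extension → HpaI digest → CE fluorescence. Bidirectional curve fit, DMSO negative control.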

Test [12] in a line: ATG_ERE_CIS: Attagene CIS-FACTORIAL HepG2 Assay for Estrogen Response Element (ERE) (AID 2282940). The conditions noted are these: HepG2 ERE cis-reporter, Attagene RNA transcript; actives raise or lower the signal. In short, it runs like this:
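After a 24 h chemical treatment, RNA from reporter-transfected HepG2 cells is reverse-transcribed, PCR-amplified and fluorescently labelled. Fragments separated by capillary electrophoresis give reporter signal; DMSO serves as negative control.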

The nature of test [13]: ATG_Ets_CIS: Attagene CIS-FACTORIAL HepG2 Assay for human Erythroblast Transformation Specific (ETS) (AID 2282941). The conditions noted are these: HepG2 ETS cis-reporter transcription; AC50: actives raise or lower the signal unless noted; outcome: actives raise or lower the signal unless noted. Put shortly:
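RT-PCR/capillary electrophoresis fluorescence read-out of reporter mRNA; HepG2 transient multi-reporter transfection; 24 h compound exposure; gain or loss of signal fitted bidirectionally relative to DMSO.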

A short description of test [14]: ATG_FoxO_CIS: Attagene CIS-FACTORIAL HepG2 Assay for human Forkhead box O (FoxO) (AID 2282943). The conditions noted are these: HepG2 Attagene cis-reporter, FoxO element, mRNA; actives raise or lower the signal. Put shortly:
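HepG2 cells transiently transfected with cis-promoter-driven multiple reporter transcription units; 24 h after chemical dosing, reporter mRNA quantified by RT-PCR, fluorescent primer extension, HpaI digestion and capillary electrophoresis. Bidirectional fitting versus DMSO baseline.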

Test [15] can be described thus: ATG_GATA_CIS: Attagene CIS-FACTORIAL HepG2 Assay for human GATA Binding Protein (AID 2282944). The conditions noted are these: HepG2 GATA cis-element reporter, Attagene multiplex mRNA; actives raise or lower the signal. In short, it runs like this: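 Cells: HepG2, transiently transfected with cis-regulated reporter transcription units. Exposure: 24 h. Detection: RT-PCR plus capillary electrophoresis of FAM-labeled fragments. Analysis: bidirectional, DMSO as baseline.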

Test [16] can be described thus: ATG_GLI_CIS: Attagene CIS-FACTORIAL HepG2 Assay for human Zinc Finger Protein GLI1 (AID 2282945). The conditions noted are these: HepG2, Attagene cis-factorial reporter mRNA, GLI element; actives raise or lower the signal. Put shortly: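 HepG2 cells transiently transfected with cis-promoter multiplexed reporter units report endogenous transcription factor activity. After 24 h chemical exposure, reporter mRNA was quantified by RT-PCR, 6-FAM labelling, HpaI digestion and capillary electrophoresis, with bidirectional fitting against DMSO.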

Test [17] addresses Bile acid receptor (Homo sapiens) (UniProt Q96RI1). Put plainly: ATG_IR1_CIS: Attagene CIS-FACTORIAL HepG2 Assay for human Nuclear Receptor Subfamily 1 Group H Member 4 (NR1H4), IR1 submotif (AID 2282946). The conditions noted are these: IR1 reporter transcription, actives raise or lower the signal. In short, it runs like this: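 Readout: reporter transcript levels by RT-PCR with fluorescent capillary electrophoresis, from HepG2 cells transiently transfected with multiplexed cis-regulated reporters and dosed 24 h. Gain- or loss-of-signal fitted versus DMSO negative control.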

Test [18] in a line: ATG_GRE_CIS: Attagene CIS-FACTORIAL HepG2 Assay for human Glucocorticoid Response Elements (GRE) (AID 2282947). The conditions noted are these: HepG2 GRE cis-reporter, Attagene multiplex mRNA; AC50: actives raise or lower the signal unless noted; outcome: actives raise or lower the signal unless noted. Put shortly:
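Cells (HepG2) bearing transfected cis-promoter reporter transcription units were treated with chemical for 24 hours. Reporter mRNA was measured via RT-PCR with capillary electrophoresis, and activity was fitted in both directions relative to DMSO.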

Test [19] can be described thus: ATG_ISRE_CIS: Attagene CIS-FACTORIAL HepG2 Assay for human Interferon Regulatory Factor 1 (IRF1) binding to an Interferon-Stimulated Response Element (ISRE) (AID 2282948). The conditions noted are these: HepG2 ISRE cis-reporter (Attagene), mRNA transcription readout; actives raise or lower the signal. In short, it runs like this:
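Read-out: fluorescent RT-PCR products resolved by capillary electrophoresis, reporting endogenous transcription factor activity via ISRE-driven reporter mRNA in transfected HepG2 cells dosed for 24 h; gain or loss fitted relative to DMSO.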

For test [20], the target named is Hepatocyte nuclear factor 3-beta (Homo sapiens) (UniProt Q9Y261). Put plainly: ATG_FoxA2_CIS: Attagene CIS-FACTORIAL HepG2 Assay for human Forkhead box A2 (FOXA2) (AID 2282942). The conditions noted are these: HepG2 cis-reporter transcription factor activity, 24 h; actives raise or lower the signal. In short, it runs like this: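 HepG2 cells transiently transfected with multiple cis-regulated reporter transcription units, dosed for 24 h. Reporter mRNA measured by RT-PCR, 6-FAM labelling, HpaI digestion and capillary electrophoresis; bidirectional fitting against DMSO baseline.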
Sequence of Hepatocyte nuclear factor 3-beta (Homo sapiens) (Q9Y261 whole entry, looked up): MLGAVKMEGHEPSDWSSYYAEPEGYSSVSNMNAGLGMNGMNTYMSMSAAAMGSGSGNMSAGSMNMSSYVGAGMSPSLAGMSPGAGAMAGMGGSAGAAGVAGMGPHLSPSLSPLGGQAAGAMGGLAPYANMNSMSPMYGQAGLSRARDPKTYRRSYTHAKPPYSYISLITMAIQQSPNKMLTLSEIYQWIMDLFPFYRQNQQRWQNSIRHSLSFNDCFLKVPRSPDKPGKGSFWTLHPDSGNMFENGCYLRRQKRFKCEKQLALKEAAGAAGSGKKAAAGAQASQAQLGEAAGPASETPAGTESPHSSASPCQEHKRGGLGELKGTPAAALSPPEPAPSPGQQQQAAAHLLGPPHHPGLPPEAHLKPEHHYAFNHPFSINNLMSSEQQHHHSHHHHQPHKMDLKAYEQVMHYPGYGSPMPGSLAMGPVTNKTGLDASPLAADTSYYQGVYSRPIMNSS

Activity calls are given as the source filed them. The calls were made as follows: active = hit-call score of the fitted dose curve at least 0.9, where 1 is the maximum; inactive = score below 0.9.

Sequence of Retinoic acid receptor alpha (Homo sapiens) (P10276 whole entry, looked up): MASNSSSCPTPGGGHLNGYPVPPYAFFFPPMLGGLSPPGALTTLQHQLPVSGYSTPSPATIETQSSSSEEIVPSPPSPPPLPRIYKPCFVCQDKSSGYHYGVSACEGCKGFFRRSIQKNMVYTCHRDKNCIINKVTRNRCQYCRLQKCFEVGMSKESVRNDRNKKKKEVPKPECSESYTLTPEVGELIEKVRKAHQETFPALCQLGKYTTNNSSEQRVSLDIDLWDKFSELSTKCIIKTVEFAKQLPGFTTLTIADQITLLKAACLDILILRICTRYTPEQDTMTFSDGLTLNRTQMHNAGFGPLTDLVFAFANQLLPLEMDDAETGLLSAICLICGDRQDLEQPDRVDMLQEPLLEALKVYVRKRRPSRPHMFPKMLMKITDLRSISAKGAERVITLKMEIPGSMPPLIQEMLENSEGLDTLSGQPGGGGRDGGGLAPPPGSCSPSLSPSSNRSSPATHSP
Sequence of Bile acid receptor (Homo sapiens) (Q96RI1 whole entry, looked up): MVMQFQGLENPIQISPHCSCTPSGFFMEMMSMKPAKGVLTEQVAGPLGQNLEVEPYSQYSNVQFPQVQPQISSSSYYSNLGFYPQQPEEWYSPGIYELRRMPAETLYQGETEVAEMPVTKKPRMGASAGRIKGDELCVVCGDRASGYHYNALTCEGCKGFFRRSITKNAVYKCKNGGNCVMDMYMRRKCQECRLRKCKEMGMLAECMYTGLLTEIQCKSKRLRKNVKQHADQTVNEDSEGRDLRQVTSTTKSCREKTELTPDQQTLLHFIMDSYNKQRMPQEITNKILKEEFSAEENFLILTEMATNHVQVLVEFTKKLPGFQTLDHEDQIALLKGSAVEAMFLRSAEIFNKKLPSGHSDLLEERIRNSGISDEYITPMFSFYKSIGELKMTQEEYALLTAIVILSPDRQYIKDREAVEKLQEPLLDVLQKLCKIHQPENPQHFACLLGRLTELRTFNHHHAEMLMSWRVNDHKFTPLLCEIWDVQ
Sequence of Aryl hydrocarbon receptor (Homo sapiens) (P35869 whole entry, looked up): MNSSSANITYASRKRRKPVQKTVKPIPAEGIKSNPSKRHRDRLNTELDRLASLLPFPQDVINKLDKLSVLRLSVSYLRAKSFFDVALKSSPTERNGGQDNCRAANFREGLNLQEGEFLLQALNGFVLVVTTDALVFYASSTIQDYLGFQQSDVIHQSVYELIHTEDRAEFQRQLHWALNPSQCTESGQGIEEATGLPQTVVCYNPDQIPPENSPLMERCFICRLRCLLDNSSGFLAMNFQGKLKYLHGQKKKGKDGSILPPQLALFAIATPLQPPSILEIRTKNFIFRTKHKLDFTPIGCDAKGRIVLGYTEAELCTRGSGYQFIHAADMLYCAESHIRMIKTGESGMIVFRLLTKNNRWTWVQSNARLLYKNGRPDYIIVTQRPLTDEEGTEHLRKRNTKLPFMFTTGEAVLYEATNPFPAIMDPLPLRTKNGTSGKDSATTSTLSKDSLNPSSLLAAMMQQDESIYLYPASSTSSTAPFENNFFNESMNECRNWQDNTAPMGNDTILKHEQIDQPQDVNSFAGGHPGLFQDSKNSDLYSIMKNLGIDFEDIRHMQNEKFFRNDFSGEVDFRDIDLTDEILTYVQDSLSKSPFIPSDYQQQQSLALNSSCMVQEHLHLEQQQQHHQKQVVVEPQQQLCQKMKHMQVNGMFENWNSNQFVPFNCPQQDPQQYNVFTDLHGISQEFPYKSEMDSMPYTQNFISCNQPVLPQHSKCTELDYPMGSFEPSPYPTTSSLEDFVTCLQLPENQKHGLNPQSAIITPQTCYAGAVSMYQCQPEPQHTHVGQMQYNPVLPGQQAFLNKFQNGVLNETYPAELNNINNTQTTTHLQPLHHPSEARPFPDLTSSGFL

For `CN(CCO)S(=O)(=O)C(F)(F)C(F)(F)C(F)(F)C(F)(F)C(F)(F)C(F)(F)C(F)(F)C(F)(F)F`, the outcome in test [1], in test [2], in test [3], in [4], in test [5] and in test [6] was inactive. Moreover, the compound was called inactive in test [7], in test [8], in test [9], in test [10], in [11] and in [12]. The result in test [13], in test [14], in test [15], in test [16], in test [17] and in [18] was inactive. Also, in [19], the outcome was inactive.

As to `c1cc2cccc3c4cccc5cccc(c(c1)c23)c54`, the outcome in test [1], in [3], in [4], in [5], in test [6] and in [7] was inactive. The outcome in test [8], in test [9], in [10], in test [11], in test [12] and in [13] was inactive. The outcome in test [20], in test [14], in test [15], in test [16], in test [17] and in test [18] was inactive. In test [19], the call was inactive. For the same compound, the AC50 in [2] is 17.6 µM (active).

With `CC(=O)Nc1ccc(S(N)(=O)=O)cc1`, the compound was called inactive in [1], in test [2], in [3], in test [4], in test [5] and in [6]. In addition, the compound was classed as inactive in test [7], in test [8], in test [9], in [10], in [11] and in test [12]. In addition, the outcome in [13], in test [14], in [15], in test [16], in test [17] and in test [18] was inactive. In addition, the compound was classed as inactive in [19].

A word on the AC50: it is the concentration giving half of the maximal activity seen.
